Experimental data as given in PubChem BioAssay (NCATS).
Records with an inconclusive call do not appear. Entries that show only a call come without a potency. Activity calls are given as the source filed them. Calls follow the shape of the dose curve; as a rule, active = well fitted cell-killing curve with a large enough effect; inconclusive = small, poorly fitted or top-dose-only effect, or effect the other way; inactive = no such curve, though single readings can be large or run the other way.

Experiment: Quantitative High-Throughput drug screen in 47 multiple myeloma cell lines against the NCATS MIPE library collection: OPM2_DSMZ cell viability assay (AID 1919872); also: nearly all actives have a fitted effect of over 30% in size
Conditions: OPM2 myeloma viability, CellTiter-Glo ATP luminescence, 48 h; series mostly up to 45.8 µM
Summary of the method: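 CellTiter-Glo luminescence (ATP) after 48 h compound exposure, 37C/5% CO2; 500 cells/well; MIPE 4.0 approved/investigational drugs pinned in; DMSO = 100%, media only = 0% viability.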
Potency is read from the fitted curve at half-maximal effect.

| Compound | Potency |
| --- | --- |
| CC(=O)OCC1=C(C(=O)O)N2C(=O)[C@@H](N)[C@@H]2SC1 | inactive |
| Cc1c(C(=O)c2cccc3ccccc23)c2cccc3c2n1[C@H](CN1CCOCC1)CO3 | 23.5 µM (active) |
| CCOC(=O)c1c(C(C#N)=CN)c2ccc(Cl)c(Cl)c2n1C | inactive |
| CC(C)[C@H]1C(=O)N[C@H](CO)Cc2c[nH]c3cccc(c23)N1C | 0.0662 µM (active) |
| COc1cc([C@@H]2c3cc4c(cc3[C@@H](O)C3COC(=O)C32)OCO4)cc(OC)c1O (stereo not given in full) | 0.0418 µM (active) |
| CC(=O)O[C@@]12CO[C@H]1C[C@H](O)[C@@]1(C)C(=O)[C@H](O)C3=C(C)[C@@H](O)C[C@@](O)([C@@H](OC(=O)c4ccccc4)[C@@H]21)C3(C)C | 9.35 µM (active) |
| C=C[C@@H]1CN2CCC1C[C@@H]2[C@@H](O)c1ccnc2ccccc12 (stereo not given in full) | 20.9 µM (active) |
| C[C@]12CC[C@H]3[C@@H](CCC4=CC(=O)CC[C@@]43C)[C@H]1CC[C@H]2OC(=O)CCC1CCCC1 | inactive |
| O=C(NCC1CCOCC1)c1cnc(Nc2ccc(Cl)cc2Cl)nc1C(F)(F)F | inactive |
| Cc1ccccc1-n1c(Cn2cnc3c(N)ncnc32)nc2cccc(C)c2c1=O | 1.05 µM (active) |
| CN[C@@H]1Cc2cccc3[nH]c(=O)n(c23)C1 | inactive |
| O=C1CCC[C@@H]2[C@H]3CCCN4CCC[C@@H](CN12)[C@@H]34 | inactive |
| C[C@]12Cc3cn[nH]c3C[C@@H]1CC[C@@H]1[C@H]2CC[C@@]2(C)[C@H]1CC[C@]2(C)O | inactive |
| CCNC(=O)CC1N=C(c2ccc(Cl)cc2)c2cc(OC)ccc2-n2c(C)nnc21 (stereo not given) | 16.6 µM (active) |
| O=C(N[C@@H](COc1ccc2[nH]c(=O)[nH]c2c1)c1ccccc1)c1cccn(Cc2ccc(F)c(F)c2)c1=O | inactive |
| C[C@]12CC[C@H]3[C@@H](CCC4=CC(=O)CC[C@@]43C)[C@H]1CC[C@H]2O | inactive |
| Cc1ccccc1-n1c(Cn2ncc3c(N)ncnc32)nc2cccc(C)c2c1=O | 8.33 µM (active) |
| C[C@]12COC(=O)C[C@@H]1CC[C@@H]1[C@H]2CC[C@@]2(C)[C@H]1CC[C@]2(C)O | inactive |
| c1cc2c(cc1[C@H]1OC[C@H]3[C@H]1CO[C@H]3c1ccc3c(c1)OCO3)OCO2 | inactive |
| CC(C)(O)C(=O)Nc1ccc([N+](=O)[O-])c(C(F)(F)F)c1 | inactive |
| C[C@]12CC[C@@H]3[C@@H](CCC4=CC(=O)CC[C@@H]43)[C@@H]1CC[C@@H]2OC(=O)CCc1ccccc1 | inactive |
| Cc1nc(-c2ccc(-c3ccc(C(=O)N4CCc5cc6c(cc54)C4(CCN(C)CC4)CO6)cc3)c(C)c2)no1 | inactive |
| COc1ccc(C(=O)c2c(C)n(CCN3CCOCC3)c3cc(I)ccc23)cc1 | 26.4 µM (active) |
| COC[C@H]1OC(=O)c2coc3c2[C@@]1(C)C1=C(C3=O)[C@@H]2CC[C@H](O)[C@@]2(C)C[C@@H]1OC(C)=O | 1.87 µM (active) |

Experiment: Quantitative High-Throughput drug screen in 47 multiple myeloma cell lines against the NCATS MIPE library collection: KMS11_JCRBsus cell viability assay (AID 1919873); also: nearly all actives have a fitted effect of over 50% in size
Conditions: KMS11 myeloma viability, CellTiter-Glo ATP luminescence, 48 h; series mostly up to 45.8 µM
Summary of the method: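 MIPE 4.0 approved/investigational drugs; 500 cells/well; 48 h 37 °C humidified 5% CO2; CTG luminescence readout; DMSO = 100%, media = 0% viability.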

| Compound | Potency |
| --- | --- |
| CC(=O)OCC1=C(C(=O)O)N2C(=O)[C@@H](N)[C@@H]2SC1 | inactive |
| Cc1c(C(=O)c2cccc3ccccc23)c2cccc3c2n1[C@H](CN1CCOCC1)CO3 | 23.5 µM (active) |
| CC(C)[C@H]1C(=O)N[C@H](CO)Cc2c[nH]c3cccc(c23)N1C | inactive |
| COc1cc([C@@H]2c3cc4c(cc3[C@@H](O)C3COC(=O)C32)OCO4)cc(OC)c1O (stereo not given in full) | 0.0093 µM (active) |
| CC(=O)O[C@@]12CO[C@H]1C[C@H](O)[C@@]1(C)C(=O)[C@H](O)C3=C(C)[C@@H](O)C[C@@](O)([C@@H](OC(=O)c4ccccc4)[C@@H]21)C3(C)C | 2.35 µM (active) |
| C=C[C@@H]1CN2CCC1C[C@@H]2[C@@H](O)c1ccnc2ccccc12 (stereo not given in full) | 20.9 µM (active) |
| C[C@]12CC[C@H]3[C@@H](CCC4=CC(=O)CC[C@@]43C)[C@H]1CC[C@H]2OC(=O)CCC1CCCC1 | inactive |
| COc1ccc2c(c1)CN(C)CC2c1ccc(Cl)c(Cl)c1 (stereo not given) | 14.8 µM (active) |
| O=C(NCC1CCOCC1)c1cnc(Nc2ccc(Cl)cc2Cl)nc1C(F)(F)F | inactive |
| CCNC(=O)C[C@@H]1N=C(c2ccc(Cl)cc2)c2cc(OC)ccc2-n2c(C)nnc21 | 0.105 µM (active) |
| CN[C@@H]1Cc2cccc3[nH]c(=O)n(c23)C1 | inactive |
| O=C1CCC[C@@H]2[C@H]3CCCN4CCC[C@@H](CN12)[C@@H]34 | inactive |
| COc1ccc(N(C(=O)Oc2c(C)cccc2C)c2ccnc(Nc3ccc(N4CCN(C)CC4)cc3)n2)c(OC)c1 | 9.35 µM (active) |
| CCNC(=O)CC1N=C(c2ccc(Cl)cc2)c2cc(OC)ccc2-n2c(C)nnc21 (stereo not given) | 18.7 µM (active) |
| Cc1ccccc1-n1c(Cn2ncc3c(N)ncnc32)nc2cccc(C)c2c1=O | 1.05 µM (active) |
| C[C@]12COC(=O)C[C@@H]1CC[C@@H]1[C@H]2CC[C@@]2(C)[C@H]1CC[C@]2(C)O | inactive |
| O=S(=O)(CC1CS1)c1ccc(Oc2ccccc2)cc1 (stereo not given) | 26.4 µM (active) |
| C=CCON=C(C[C@H]1O[C@@H]2O[C@]3(C)CC[C@@H]4[C@H](C)CC[C@@H]([C@H]1C)[C@@]24OO3)[C@H]1O[C@@H]2O[C@]3(C)CC[C@H]4[C@H](C)CC[C@@H]([C@@H]1C)[C@@]24OO3 | 0.187 µM (active) |
| c1cc2c(cc1[C@H]1OC[C@H]3[C@H]1CO[C@H]3c1ccc3c(c1)OCO3)OCO2 | inactive |
| C[C@]12CC[C@@H]3[C@@H](CCC4=CC(=O)CC[C@@H]43)[C@@H]1CC[C@@H]2OC(=O)CCc1ccccc1 | inactive |
| Cc1nc(-c2ccc(-c3ccc(C(=O)N4CCc5cc6c(cc54)C4(CCN(C)CC4)CO6)cc3)c(C)c2)no1 | inactive |
| COc1ccc(C(=O)c2c(C)n(CCN3CCOCC3)c3cc(I)ccc23)cc1 | 23.5 µM (active) |
| Cc1c(C(=O)Nc2cccc(C(F)(F)F)c2)cc(-c2ccccc2)n1CCCN1CCOCC1 | 23.5 µM (active) |
| N#C[C@H](O[C@@H]1O[C@H](CO[C@@H]2O[C@H](CO)[C@H](O)[C@H](O)[C@H]2O)[C@H](O)[C@H](O)[C@H]1O)c1ccccc1 | 7.43 µM (active) |
| CCOP(=O)(OCC)C(C)NC(=O)N(CCCl)N=O (stereo not given) | inactive |
| COC[C@H]1OC(=O)c2coc3c2[C@@]1(C)C1=C(C3=O)[C@@H]2CC[C@H](O)[C@@]2(C)C[C@@H]1OC(C)=O | 1.66 µM (active) |
